Consider 19 molecules from PubChem BioAssay (NCATS).

The target in assay [1] is Cellular tumor antigen p53 (Homo sapiens) (UniProt P04637). Kind of assay: Primary qHTS for small molecule compounds that upregulate eGFP-tagged delta133p53alpha (in N-terminal) cells. (AID 2060322). Further: nearly all actives have a fitted effect of over 75% in size.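 On activation: series mostly up to about 56 µM; 0% = DMSO vehicle and 100% = reference activator.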 The note with it: NCI-H358 eGFP-delta133p53alpha fluorescence, 24 h; activation: hits give high values. Summed up:
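NCI-H358 cells pre-induced 24 h with 10 ng/ml doxycycline to express N-terminal eGFP-delta133p53alpha, then dosed 24 h at 37C without doxycycline; fixed, Hoechst-stained, GFP intensity by laser scanning cytometry, normalized to DMSO (0%) and 57.5 uM 5-azacytidine (100%).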
Background: In qHTS, concentration-response curves come from the screen itself.

A short description of assay [2]: BET inhibitor-based combinations targeting novel dependencies in MECOM-rearranged (r) AML: SET-2 cell line (AID 2202231). Further: nearly all actives have a fitted effect of over 35% in size.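 On viability: plate controls were DMSO treated cells for no effect and wells without cells for full effect.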 The settings on record: SET-2 AML cells viability, CellTiter-Glo luminescence, 48 h; viability: hits give low values, concentration not given here. The essentials: (§1)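 500 cells/well; 11-pt dose curve; 48 h, standard incubator; CellTiter-Glo luminescence after 15 min RT; DMSO/empty-well normalization; AUC plus Z-AUC (mean-centered within each line).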
For orientation: In ATP-based viability assays light output follows the ATP content of the culture.

The nature of assay [3]: BET inhibitor-based combinations targeting novel dependencies in MECOM-rearranged (r) AML: OCI-AML3 cell line (AID 2202232). Further: nearly all actives have a fitted effect of over 35% in size. The note with it: Potency: OCI-AML3 viability. The essentials: as §1
A short description of assay [4]: BET inhibitor-based combinations targeting novel dependencies in MECOM-rearranged (r) AML: MV-4-11 cell line (AID 2202233). Further: nearly all actives have a fitted effect of over 45% in size. The essentials:
(§2)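 Cells were plated at 500 per well and exposed to each drug across an 11-point dose range for 48 hr at standard incubator conditions. Viability was read by CellTiter-Glo luminescence, and activity was expressed as AUC and per-cell-line Z-transformed AUC.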

A short description of assay [5]: BET inhibitor-based combinations targeting novel dependencies in MECOM-rearranged (r) AML: UCSD-AML1 cell line (AID 2202235). Further: nearly all actives have a fitted effect of over 40% in size. The essentials:
as §2

Assay [6] in a line: BET inhibitor-based combinations targeting novel dependencies in MECOM-rearranged (r) AML: AML-191 cell line (AID 2202236; further: nearly all actives have a fitted effect of over 35% in size). Summed up: as §1
Assay [7] can be described thus: BET inhibitor-based combinations targeting novel dependencies in MECOM-rearranged (r) AML: AML-194 cell line (AID 2202237; further: nearly all actives have a fitted effect of over 40% in size). The essentials: as §1
Assay [8] is described as follows: BET inhibitor-based combinations targeting novel dependencies in MECOM-rearranged (r) AML: HNT-34 cell line (AID 2202234). Further: nearly all actives have a fitted effect of over 35% in size. Summed up:
as §2

SMILES strings stand for the structures. Values joined by “and” are separate entries in the source; they are usually repeats but may differ in a detail not shown here. Equal entries are not always repeated. Records with an inconclusive call do not appear. Values without a mark were called inactive. Active and inactive are the calls of the source. The call rests on the fitted dose curve; in most records, active means well fitted curve in the direction sought with a large enough effect; inconclusive means small, poorly fitted or top-dose-only effect, or another doubt; inactive means no such curve, though single readings can be large; an effect the other way counts as inactive or inconclusive.
Potency means the concentration at half of the fitted maximal effect.

Chain of Cellular tumor antigen p53 (Homo sapiens) (P04637 whole entry, looked up): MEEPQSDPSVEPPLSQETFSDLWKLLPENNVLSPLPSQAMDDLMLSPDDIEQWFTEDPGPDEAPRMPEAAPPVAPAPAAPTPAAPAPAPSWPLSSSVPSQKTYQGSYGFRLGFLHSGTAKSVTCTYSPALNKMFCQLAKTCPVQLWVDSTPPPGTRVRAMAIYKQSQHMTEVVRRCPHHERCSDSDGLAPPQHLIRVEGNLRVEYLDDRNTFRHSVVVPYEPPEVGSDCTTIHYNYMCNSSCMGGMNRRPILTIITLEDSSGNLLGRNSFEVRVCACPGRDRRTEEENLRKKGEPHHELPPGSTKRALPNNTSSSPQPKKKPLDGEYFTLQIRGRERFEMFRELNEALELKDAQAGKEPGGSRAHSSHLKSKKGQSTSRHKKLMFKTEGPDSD

As for `COc1c(C)c2c(c(O)c1C/C=C(\C)CCC(=O)OCCN1CCOCC1)C(=O)OC2`, in assay [1], the activation was -10.7%. Besides, the Potency is 1.32 µM (active) in assay [2]; 1.32 µM (active) in assay [3]; 0.662 µM (active) in assay [4]; 1.18 µM (active) in assay [5]; 1.32 µM (active) in assay [6].

Usually viability stands for a read-out of living cells in per cent, often relative to untreated cells. On to `CC(C)[C@H](O)C(=O)N[C@@H](C)C(=O)N[C@@H]1C(=O)N(C)CCc2ccccc21`, for which the activation in assay [1] was 28.1%. Besides, in assay [2], the viability was 117%. Also, the Potency entry in assay [3], in assay [4], in assay [5], in assay [6] and in assay [7] was “inactive” throughout.

`Nc1cc(C(Cl)=C(Cl)Cl)c(S(N)(=O)=O)cc1S(N)(=O)=O`: the activation in assay [1] is 44.6%. For the same molecule, the viability in assay [2] is 111%. The Potency entry in assay [3], in assay [4], in assay [5], in assay [6] and in assay [7] was “inactive” each time.

As to `O=C1NC(O)CCN1[C@@H]1O[C@H](CO)[C@H](O)[C@H]1O` (stereo partly drawn), the activation in assay [1] was -10.6%. Moreover, the viability in assay [2] is 115%. Moreover, the Potency result in assay [3], in assay [4], in assay [8], in assay [6] and in assay [7] was “inactive” throughout.

`CN1CCN(c2cc(C(=O)Nc3ccc4c(c3)-c3c(c(C(N)=O)nn3-c3ccc(F)cc3)CC4)c(Cl)cn2)CC1`: in assay [1], the activation was 10.2%. Further, the Potency was 8.33 µM (active) in assay [2]; 16.6 µM (active) in assay [3]; 7.42 µM (active) in assay [4]; 7.42 µM (active) in assay [8]; 8.33 µM (active) in assay [6]; 8.33 µM (active) in assay [7].

`CC1=C(C)C(=O)C(C(CCCCCC(=O)O)c2ccccc2)=C(C)C1=O` (stereo not drawn): the activation in assay [1] is -10.7% and 34%. Also, the viability in assay [2] was 93.3%. The Potency entry in assay [3], in assay [4], in assay [5] and in assay [6] was “inactive” in each case.

With `CC(C)[C@H](CO)Nc1nc(Nc2cccc(Cl)c2)c2ncn(C(C)C)c2n1`, the Potency in assay [1] was 24.3 µM (active); in assay [2], 16.6 µM (active); in assay [3] it was 18.6 µM (active); in assay [4], 3.72 µM (active); in assay [5] it was 26.3 µM (active); in assay [6], 14.8 µM (active). The Potency in assay [7] is 16.6 µM (active).

With `CNC(=O)Nc1ccc(-c2nc(N3CC4CCC(C3)O4)c3cnn(C4CCC5(CC4)OCCO5)c3n2)cc1`, in assay [1], the activation is 8.27%. In addition, the Potency in assay [2] was 0.263 µM (active); in assay [3], 0.105 µM (active); in assay [4], 0.166 µM (active); in assay [5] it was 0.0295 µM (active); in assay [6] it was 0.0295 µM (active).

Regarding `C[C@@H]1C[C@H]2[C@@H]3CCC4=CC(=O)C=C[C@]4(C)[C@@]3(F)[C@@H](O)C[C@]2(C)[C@@]1(O)C(=O)CO`, in assay [1], the activation was -11.9%. The viability in assay [2] is 112%. The Potency entry in assay [3], in assay [4] and in assay [5] was “inactive” in each case.

With `COC(=O)Nc1cc(Nc2cc(NC3CC3)c3ncc(C#N)n3n2)c(Cl)c(N2CCN(C)CC2)c1`, in assay [1], the activation was -10.3%. Moreover, the Potency in assay [2] is 2.95 µM (active); in assay [3], 3.32 µM (active); in assay [4], 0.833 µM (active); in assay [5], 2.63 µM (active); in assay [6], 2.63 µM (active); in assay [7] it was 2.63 µM (active).

As for `O=C(/C=C/C#Cc1cccc(NS(=O)(=O)c2ccccc2)c1)NO`, the activation in assay [1] is -10.1%. Further, the Potency is 0.407 µM (active) in assay [2]; 0.574 µM (active) in assay [3]; 0.182 µM (active) in assay [4]; 0.645 µM (active) in assay [5]; 0.723 µM (active) in assay [6]; 0.91 µM (active) in assay [7].

For `CN[C@@H]1CN(c2ccc3c(=O)c(C(=O)O)cn(-c4nccs4)c3n2)C[C@@H]1OC`, the activation in assay [1] was 8.83%. Also, the Potency in assay [2] was 3.23 µM (active); in assay [3], 1.15 µM (active); in assay [4], 0.323 µM (active); in assay [8], 1.15 µM (active); in assay [6], 1.82 µM (active); in assay [7], 1.29 µM (active).

As to `C[C@@H]1CN(c2c(F)c(N)c3c(=O)c(C(=O)O)cn(C4CC4)c3c2F)C[C@H](C)N1`, the activation in assay [1] was 22.7%. The viability in assay [2] is 102%. The Potency result in assay [3], in assay [4], in assay [8], in assay [6] and in assay [7] was “inactive” each time.

`COc1c(C)c2c(c(O)c1C/C=C(\C)CCC(=O)O)C(=O)OC2`: the activation in assay [1] was 7.34%. Moreover, the Potency in assay [2] was 1.18 µM (active); in assay [3], 1.32 µM (active); in assay [4], 0.742 µM (active); in assay [5], 0.833 µM (active); in assay [6] it was 1.05 µM (active); in assay [7], 1.32 µM (active).

In the case of `COc1cc(OC)c(C(=O)CCCN2CCCC2)c(OC)c1`, in assay [1], the activation is -15.1% and 2.07%. Further, in assay [2], the viability is 98%. Also, the Potency entry in assay [3], in assay [4], in assay [5], in assay [6] and in assay [7] was “inactive” in each case.

As to `OC(c1cc(C(F)(F)F)nc2c(C(F)(F)F)cccc12)C1CCCCN1` (stereo not drawn), the activation in assay [1] was -0.154%. Further, the Potency was 26.3 µM (active) in assay [2]; 18.6 µM (active) in assay [3]; 20.9 µM (active) in assay [4]; 23.5 µM (active) in assay [8]; 23.5 µM (active) in assay [6]; 20.9 µM (active) in assay [7].

Consider `Nc1ccc(S(N)(=O)=O)cc1`, for which the activation in assay [1] was -29.9% and 4.8%. Besides, the viability in assay [2] is 93.8%. Moreover, the Potency entry in assay [3], in assay [4], in assay [5], in assay [6] and in assay [7] was “inactive” throughout.

In the case of `Cc1cc(OCCCS(C)(=O)=O)cc(C)c1-c1cccc(COc2ccc3c(c2)OC[C@H]3CC(=O)O)c1`, the activation in assay [1] is 5.3%. For the same molecule, in assay [2], the viability is 98.7%. The Potency result in assay [3], in assay [4], in assay [8], in assay [6] and in assay [7] was “inactive” in each case.

Turning to `Cc1ccc(C(C)(O)c2nc3ccccc3s2)c(C)c1` (stereo not drawn), the activation in assay [1] was 5.91%. In addition, the Potency was 13.2 µM (active) in assay [2] and 18.6 µM (active) in assay [4]. For the same molecule, the Potency result in assay [3], in assay [5], in assay [6] and in assay [7] was “inactive” throughout.
